Screening results from PubChem BioAssay.
BAZ2B inh: BAZ2B (human) inhibition; Q9UIF8; 4.4% of 360,000 active; AlphaScreen BAZ2B-H3K14Ac peptide displacement; Potency, µM (doses to about 114 µM), for inactives: at the highest dose activity change, negative = inhibition, hits mostly inhibitors; further: on the % scale 0 is the no-effect control and ±100 the full control effect; nearly all actives have a fitted effect of over 60% in size
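In this displacement format the biotinylated H3(5-23) peptide acetylated at Lys14 serves as ligand at 50 nM, with BAZ2B at 50 nM in PBS pH 7.4 containing 0.01% Tween-20. Donor and acceptor beads are 10 ug/mL final.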
PLK1 PBD inh: PLK1 (human) polo-box domain binding inhibition; 2.8% of 360,000 active; Potency, µM, inactives show max response, negative = inhibition, actives largely listed as inhibitors; Plk1 PBD binding of FITC phosphopeptide, fluorescence polarization; AID 720504; further: series mostly up to about 57 µM; on the % scale 0 is the no-effect control and ±100 the full control effect; nearly all actives have a fitted effect of over 65% in size
G9a block: blocks human histone lysine methyltransferase G9a | Potency, µM (series often up to 102 µM), for inactives: at the highest dose activity, negative = inhibition, usual class: inhibitors | G9a H3K9 monomethylation, AlphaScreen, 2 h | Q96KQ7 | 8.8% of 350,000 active; further: on the % scale 0 is the no-effect control and ±100 the full control effect; nearly all actives have a fitted effect of over 75% in size
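AlphaScreen detection with an anti-monomethyl H3K9 antibody quantified product after a 2 h room-temperature reaction containing 500 nM biotinylated H3K9 peptide, 20 µM SAM and 20 nM enzyme, which had been preincubated 15 min with compound.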
JMJD2A Tudor inh: JMJD2A Tudor domain (human) inhibition | AlphaScreen JMJD2A-Tudor / H3K4me3 peptide binding | Potency, µM (top dose mostly 114 µM), inactives show at the highest dose activity change, negative = inhibition, hits mostly inhibitors | 4.4% of 390,000 active | AID 504339; further: on the % scale 0 is the no-effect control and ±100 the full control effect; nearly all actives have a fitted effect of over 50% in size
VDR inh: inhibitors of human vitamin D receptor; VDR-SRC2-3 peptide fluorescence polarization, 2 h; 0.93% of 400,000 active; P11473; AID 504847; Potency, µM, for inactives: max response, negative = inhibition, usual class: inhibitors; further: on the % scale 0 is the no-effect control and ±100 the full control effect
Target sequence (P11473 whole entry, looked up): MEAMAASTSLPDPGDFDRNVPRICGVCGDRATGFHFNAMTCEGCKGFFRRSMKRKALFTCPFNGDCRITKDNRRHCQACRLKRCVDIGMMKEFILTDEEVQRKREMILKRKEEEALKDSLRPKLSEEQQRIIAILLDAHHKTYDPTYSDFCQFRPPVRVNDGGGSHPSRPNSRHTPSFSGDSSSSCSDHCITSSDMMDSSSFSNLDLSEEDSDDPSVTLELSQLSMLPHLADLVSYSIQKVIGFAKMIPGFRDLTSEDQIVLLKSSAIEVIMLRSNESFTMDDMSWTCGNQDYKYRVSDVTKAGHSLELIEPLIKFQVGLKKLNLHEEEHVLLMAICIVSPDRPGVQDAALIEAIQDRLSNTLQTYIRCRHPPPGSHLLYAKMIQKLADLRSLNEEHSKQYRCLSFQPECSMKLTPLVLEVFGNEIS
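Reagent solutions, kept cold and dark, are dispensed first; compounds are then pinned in at 23 nl, plates briefly spun, and incubated 2 h at ambient temperature. Inhibition of VDR–SRC2-3 peptide binding is read by fluorescence polarization.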
HP1b binding inh: inhibitors of HP1-beta chromodomain binding to methylated histone tails. P83916. AID 540317. AlphaScreen HP1-beta / biotin-H3K9me3 peptide binding. Potency, µM (doses to about 114 µM), without a hit: at the highest dose activity change, negative = inhibition, actives largely listed as inhibitors. 0.56% of 390,000 active; further: nearly all actives have a fitted effect of over 70% in size
Target sequence (P83916 whole entry, looked up): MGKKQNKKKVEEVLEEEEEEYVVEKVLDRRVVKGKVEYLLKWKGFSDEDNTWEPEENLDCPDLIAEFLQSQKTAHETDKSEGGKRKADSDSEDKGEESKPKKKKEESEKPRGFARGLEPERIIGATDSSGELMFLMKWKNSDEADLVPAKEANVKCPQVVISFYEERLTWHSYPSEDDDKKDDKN
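Compound inhibition of the preformed complex between 50 nM HP1-beta and 50 nM biotinylated H3K9me3 peptide was read by AlphaScreen. Buffer was PBS pH 7.4 with 0.01% Tween-20. Incubations ran 30 min at room temperature, with 10 ug/mL donor/acceptor beads.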
The depositor's hits bear a star; u = inconclusive; x = no result given; [ ] = remark or other dose. This is a sample that favours compounds with a hit; in the whole collection about 11% have one here. The call rests on the fitted dose curve; in most records, active means well fitted curve in the direction sought with a large enough effect; inconclusive means small, poorly fitted or top-dose-only effect, or another doubt; inactive means no such curve, though single readings can be large; an effect the other way counts as inactive or inconclusive. Potency means the concentration at half of the fitted maximal effect.

SMILES	BAZ2B inh	PLK1 PBD inh	G9a block	JMJD2A Tudor inh	VDR inh	HP1b binding inh
COCCn1c(=O)c(-c2cccs2)nc2cnc(OC)nc21	x	x	19%[0.501 µM]	x	-7%	x
CCOC(=O)C(CCCCOc1cccc(CC)c1)C(=O)OCC	153%	u	163%[59 µM]	-76%	-14%	118%
Cc1ccc(N2CC(NC(=O)N3CCN(C(=O)c4ccco4)CC3)CC2=O)cc1 (stereo not drawn)	15%	-9%	14%[0.501 µM]	-5%	-18%	17%
O=C(CSc1nc(-c2cccs2)nc2cc(=O)[nH]n12)Nc1ccc(F)cc1	-4%	x	26%[59 µM]	-17%	7%	21%
Cc1oc(-c2ccccc2)cc1C(N)=O	u	-4%	0%[59 µM]	-17%	2%	1%
Cc1nn(-c2ccccc2)c(OC(=O)C(C)C)c1Sc1ccc(Cl)cc1	-3%	x	4.5µM*	-33%	89µM*	4%
CCOC(=O)c1c(-c2cccc([N+](=O)[O-])c2)csc1NC(=O)CCCOc1ccccc1OC	-1%	30µM*	u	-35%	5%	u
CCCN(CCO)CCCc1ccccc1	u	0%	u	2.8µM*	25%	u
Nc1ccccc1OCCOCCOCCOc1ccccc1N	-31%	-5%	20%[59 µM]	-14%	-8%	-1%
CCCCCNc1nc2sc3c(c2c(=O)n1-c1cccc(Cl)c1)CCN(C)C3	-23%	-2%	50µM*	-21%	6%	-5%
O=C(Cc1ccc(-c2ccccc2)cc1)N1CCOCC1	-2%	-15%	-1%[12.7 µM]	-20%	2%	9%
O=[N+]([O-])c1ccc(/C=N/n2c(CO)nc3ccccc32)s1	-8%	-9%	-7%[59 µM]	-26%	-8%	5%
NC(=O)CC(NC(=O)c1ccccc1)c1ccc(NC2CCN(Cc3ccccc3)CC2)c([N+](=O)[O-])c1 (stereo not drawn)	u	3%	50µM*	-27%	-15%	16%
CCCCc1c(C)nc2c(-c3ccc(Cl)cc3)c(C)[nH]n2c1=O	-19%	x	9%[59 µM]	-17%	10%	14%
O=C(Nc1ccc(Cl)cc1)Nc1ccc(N2CCOCC2)cc1	8%	-7%	-49%[12.7 µM]	-6%	-9%	33%
COC(=O)/C(=N/Nc1ccccc1Cl)Sc1nnc(C(O)c2ccccc2)n1-c1ccccc1 (stereo not drawn)	15%	-9%	45µM*	-18%	-23%	30%
Cc1ccccc1S(=O)(=O)NC(=O)C1(C)CCN1C(=O)Cc1ccccc1Cl (stereo not drawn)	x	-4%	x	x	x	x
CN(C)c1nc(-c2cccc(C#N)c2)nc2ccccc12	x	x	9%[0.501 µM]	x	-27%	x
COc1cccc(CN2CCNC(=O)C2CC(=O)NC2Cc3ccccc3C2)c1 (stereo not drawn)	u	-13%	45µM*	-11%	-2%	40%
CC(=O)OC[C@@H]1CN(Cc2ccccc2)C[C@H](n2cnc3c(N4CCOCC4)ncnc32)O1	x	-12%	x	x	x	x
CC(=O)N1c2ccc(S(=O)(=O)NCCC(=O)NCc3ccc(F)cc3)cc2CC1C (stereo not drawn)	-11%	30µM*	-6%[59 µM]	u	u	16%
CCC(C)NC(=O)CN1C(=O)c2cccnc2Oc2ccc(C)cc21 (stereo not drawn)	13%	x	-5%[59 µM]	50µM*	20%	40%
CCN(CC(=O)Nc1ccccc1OC)C(=O)c1cc(-c2ccccc2)nn1-c1ccccc1	2%	-3%	u	u	-6%	13%
COc1cc(CC(=O)OCc2ccccc2F)cc(OC)c1OC	16%	4%	49%	15%	8%	-10%
COc1ccccc1NC(=O)COC(=O)c1ccc2c(c1)OCCO2	-3%	-9%	0%[12.7 µM]	-15%	u	17%
SMILES	BAZ2B inh	PLK1 PBD inh	G9a block	JMJD2A Tudor inh	VDR inh	HP1b binding inh
CCCCCCCCN1C(=O)[C@H](CC(=O)NCCCOC)C[C@@]2(C(=O)OC)CCCCC=C12	x	-4%	x	x	x	x
CC[N+]1(C)CCC(O)(/C=C/c2ccccc2)C(C(=O)/C=C/c2ccccc2)C1 (stereo not drawn)	x	u	x	40µM*	50µM*	71µM*
CC(=O)c1ccc(NC(=S)Nc2cccc(S(=O)(=O)Nc3c(C)n(C)n(-c4ccccc4)c3=O)c2)cc1	x	24µM*	u	-22%	-1%	16%
Cc1cc(C(=O)OCC(=O)Nc2ccc(F)c(F)c2F)c(C)o1	2%	u	17%	20µM*	79µM*	-11%
COc1cccc(CN2CCCN(S(=O)(=O)c3ccc(Br)cc3)CC2)c1	1%	-20%	u	-19%	7%	58%
C/C(=N\Nc1ccc(Cl)c(C(=O)O)c1)c1ccccn1	-14%	-15%	x	5%[11.4 µM]	-15%	28%
Cc1cccc(C(=O)N2c3ncnn3C3(CCCCC3)[C@@H]3CCCC[C@@H]32)c1	-18%	x	-21%[59 µM]	-18%	11%	-4%
COC(=O)C1=C(C)NC(C)=C(C(=O)OC(C)C)[C@H]1c1cccc2nonc12	x	x	22%[21.5 µM]	x	-7%	x
COc1cc(C(=O)CCN2CCC(c3ccccc3)C2)cc(OC)c1OC (stereo not drawn)	-33%	27µM*	3.5µM*	-29%	u	24%
CN1CCN(c2ncnc3c2c(-c2ccccc2)cn3-c2ccc(F)cc2)CC1	u	0%	45µM*	u	4%	-16%
COc1ccc(N2C(=O)C(CC(=O)Nc3ccc(F)cc3)N(CCC3=CCCCC3)C2=O)cc1 (stereo not drawn)	4%	x	0%[59 µM]	1%	-9%	37%
CC(C)c1ccc(NC(=O)c2cnn3c(C(F)F)cc(-c4ccccc4)nc23)cc1	-32%	x	-21%[59 µM]	-16%	-6%	-13%
CN(C)c1ccc(NC(=O)C[n+]2ccccc2)cc1	-26%	-8%	50µM*	u	-10%	-5%
COC(=O)CN=Cc1c(C)[nH]n(-c2ccccc2)c1=O	-17%	0%	u	-3%	14%	40%
O=C(C=Cc1cccc(O)c1)c1ccccc1O	x	1.7µM*	x	u	40µM*	-9%
O=C(NC(=S)NCc1ccccc1)c1cccnc1	-20%	-5%	9%	-6%	-10%	42%
CCOc1ccc(S(=O)(=O)N2CCOCC2)cc1NC(=O)CCOc1ccc(C(C)(C)C)cc1	-6%	-4%	7%	-8%	-14%	1%
Cc1nnc(C)c2c(C)n(C(C)c3ccccc3)c(C)c12 (stereo not drawn)	-20%	-5%	3%[59 µM]	u	8%	-8%
Cc1ccc2nc(N(CCCN(C)C)C(=O)c3ccco3)sc2c1	-24%	-2%	-28%[59 µM]	-23%	3%	26%
COc1ccc(C(=O)N/C(=C\c2cn(C)c3ccccc23)C(=O)NCCN2CCOCC2)cc1OC	u	0%	50µM*	21%	-14%	43%
CC(NC(=O)COc1ccc(/C=N/NS(=O)(=O)c2ccccc2)cc1)c1ccccc1 (stereo not drawn)	8%	-9%	50µM*	-3%	18%	24%
CC(C)(C)OC(=O)Nc1ncnc2c1C(c1ccccc1)c1c(ccc3ccccc13)O2 (stereo not drawn)	x	x	x	1%	x	x
COc1ccc(C(=O)CC2(O)C(=O)N(Cc3ccccc3)c3ccc(Br)cc32)cc1 (stereo not drawn)	-16%	x	u	-33%	-13%	12%
Cc1nc2ccccn2c1/C(O)=C1\C(=O)C(=O)N(CCN(C)C)C1c1ccco1 (stereo not drawn)	-28%	-4%	u	-17%	21%	26%
O=C(NC1=C(Nc2ccc(Cl)cc2)C(=O)c2ccccc2C1=O)c1ccccc1	u	-20%	7.9µM*	-3%[57.1 µM]	-9%	u
CCN(CC)CCN1C(=O)C(=O)/C(=C(/O)c2ccc(F)cc2)C1c1cccnc1 (stereo not drawn)	-9%	u	25µM*	-14%	13%	30%
